A selection: hits, their analogues and other compounds. The true share with any hit is near 3.1%.
Vif-A3G inh = blocks the Vif interaction with human APOBEC3G; HeLa A3G-eYFP + Vif (tagged APOBEC3G with the HIV-1 protein that degrades it), YFP fluorescence, overnight; Potency, µM (series often up to 46.1 µM), most hits filed as inhibitors; 410,000 compounds, 0.076% hits; note: nearly all actives have a fitted effect of over 60% in size
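Read-out is eYFP fluorescence (Ex 488/Em 500-530) from Vif-expressing HeLa A3G-eYFP cells; more signal means A3G escaped Vif-mediated degradation. Cells plated overnight, compound pinned in, incubated overnight at 37 deg C.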
VDR inhibitor = vitamin D3 receptor (human) inhibition; P11473; VDR-SRC2-3 peptide fluorescence polarization, 2 h; Potency, µM, most hits filed as inhibitors; 400,000 compounds, 0.93% hits; AID 504847
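Signal is fluorescence polarization, reporting how far test compounds block the interaction of VDR with the SRC2-3 coregulator peptide after a 2 h room-temperature incubation.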
PLK1 PBD inh = blocks phosphopeptide binding to human PLK1 polo-box domain | P53350 | Plk1 PBD binding of FITC phosphopeptide, fluorescence polarization | Potency, µM, hits mostly inhibitors | 360,000 compounds, 2.8% hits; note: series mostly up to about 57 µM; nearly all actives have a fitted effect of over 65% in size
TSHR antagonist = blocks TSH signaling through the human TSH receptor; 330,000 compounds, 0.2% hits; TSHR-expressing cells, TSH-stimulated cAMP HTRF, 2 h; hits give low values; P16473; AID 504810; activity change, negative = inhibition, % at 11.5 µM;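 active = activity change below a set negative limit, meaning inhibition stronger than a set level, cut at about -70% in these data; inconclusive = activity change between two set negative limits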
Target sequence (P16473 whole entry, looked up): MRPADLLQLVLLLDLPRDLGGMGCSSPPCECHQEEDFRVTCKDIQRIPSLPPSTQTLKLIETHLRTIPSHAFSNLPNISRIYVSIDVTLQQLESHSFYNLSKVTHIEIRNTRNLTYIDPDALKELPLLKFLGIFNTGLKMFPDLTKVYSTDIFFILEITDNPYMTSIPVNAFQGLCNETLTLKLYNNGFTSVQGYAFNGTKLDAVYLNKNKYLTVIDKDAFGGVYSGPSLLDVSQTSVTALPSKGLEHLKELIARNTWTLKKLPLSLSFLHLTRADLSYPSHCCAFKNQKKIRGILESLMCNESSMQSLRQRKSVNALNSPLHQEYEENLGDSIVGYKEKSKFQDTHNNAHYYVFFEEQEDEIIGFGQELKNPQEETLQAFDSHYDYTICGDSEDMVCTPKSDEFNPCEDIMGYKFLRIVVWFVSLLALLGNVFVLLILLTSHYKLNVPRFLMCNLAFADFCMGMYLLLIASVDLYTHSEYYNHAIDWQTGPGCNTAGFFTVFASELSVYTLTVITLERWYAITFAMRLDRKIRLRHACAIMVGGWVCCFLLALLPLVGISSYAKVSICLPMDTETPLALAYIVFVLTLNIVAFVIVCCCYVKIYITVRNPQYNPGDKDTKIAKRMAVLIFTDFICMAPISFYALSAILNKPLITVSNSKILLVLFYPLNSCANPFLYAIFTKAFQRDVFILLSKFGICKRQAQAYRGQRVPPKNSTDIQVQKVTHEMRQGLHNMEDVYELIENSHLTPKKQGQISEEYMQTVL
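TSHR-expressing cells, 200/well, pre-treated with compound, then stimulated with EC80 TSH (4nM final) for 2 hours at 37 deg C. cAMP measured by competitive HTRF: anti-cAMP cryptate antibody in lysis buffer plus cAMP-d2, read after 30 minutes at room temperature.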
Vif-A3F inh = blocks the Vif interaction with APOBEC3F; Potency, µM (top dose mostly 46.1 µM); HeLa A3F-eYFP + Vif (tagged APOBEC3F with the HIV-1 protein that degrades it), YFP fluorescence increase; AID 602313; 390,000 compounds, 0.2% hits; note: nearly all actives have a fitted effect of over 65% in size
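HeLa cells stably expressing Vif plus C-terminally eYFP-tagged A3F were seeded, incubated overnight at 37 deg C, dosed with compound, incubated overnight again at 37 deg C. Yellow fluorescence (Ex 488/Em 500-530) reported blocked Vif-mediated A3F-eYFP degradation.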
Each line names hits and unclear results; the compound was inactive in the other large screens. Unless noted, calls come from the whole dose curve; as a rule, active = well fitted curve in the direction sought with a large enough effect; inconclusive = small, poorly fitted or top-dose-only effect, or another doubt; inactive = no such curve, though single readings can be large; an effect the other way counts as inactive or inconclusive.

O=C(CN1C2=NCCCN2c2ccccc21)c1cccc(Br)c1	VDR inhibitor inconclusive, PLK1 PBD inh 24µM
Cn1c(=O)[nH]c(=O)c2c1nc(SCCO)n2CC(O)COc1ccccc1 (configuration not stated)	PLK1 PBD inh 24µM, Vif-A3F inh inconclusive
COC(=O)c1ccc(N2CCC(C)CC2)c(N)c1	VDR inhibitor inconclusive, PLK1 PBD inh 21µM
CC(C)c1nnc(NC(=O)c2nc(SCc3ccc(F)cc3)ncc2Cl)s1	none (no result: PLK1 PBD inh, TSHR antagonist)
O=C(Nc1nnc(S(=O)(=O)N2CCCC2)s1)c1ccccc1F	TSHR antagonist -103
COc1ccc(NC2CCCN(C(=O)CSc3ccccn3)C2)cc1OC (configuration not stated)	PLK1 PBD inh 24µM
COc1cccc(C(c2nnnn2CCc2ccccc2)N2CCN(c3ccccc3)CC2)c1OC (configuration not stated)	PLK1 PBD inh 30µM
CN(/N=C/c1ccc(N(C)C)cc1)C1=NS(=O)(=O)c2ccccc21	Vif-A3G inh 4.5µM
COC(=O)C1=C(N)OC2=C(C(=O)CC(C)(C)C2)C1c1ccccc1OC (configuration not stated)	none
Cc1ccc(CNc2ncnc3nc[nH]c23)cc1	none (no result: PLK1 PBD inh, TSHR antagonist, Vif-A3F inh)
O=C1CCCC/C1=C/Nc1cccc(C(F)(F)F)c1	none
Cc1cccnc1NCc1ccc(O)c2ncccc12	PLK1 PBD inh 19µM
Cc1cccc(N2CCN(C(=O)Cc3cn(C)c4ccccc34)CC2)c1C	VDR inhibitor 20µM, PLK1 PBD inh 12µM
C=CCOC(=O)N[C@H](/C(C(=O)OC)=C(\C)NCc1ccccc1)c1ccc(Br)cc1	none (no result: Vif-A3G inh, PLK1 PBD inh, TSHR antagonist, Vif-A3F inh)
COc1ccc(C2C(O)C(c3c[nH]c4ccccc34)=NN2C(=O)CCl)cc1 (configuration not stated)	Vif-A3G inh inconclusive
Cc1ccc(S(=O)(=O)/N=C2/NC(=O)/C(=C/c3cc([N+](=O)[O-])ccc3O)S2)cc1	VDR inhibitor inconclusive, Vif-A3F inh inconclusive (no result: TSHR antagonist)
Brc1ccc(CNCCCSc2nnnn2-c2ccccc2)cc1	none (no result: Vif-A3G inh, PLK1 PBD inh, TSHR antagonist, Vif-A3F inh)
CCN1CCN(CC(=O)N2N=C(c3cccs3)CC2c2ccc(OC)c(OC)c2)C(=O)C1=O (configuration not stated)	none
S=C(NCc1ccco1)Nc1ccc(Oc2ccccc2)cc1	PLK1 PBD inh 17µM
COc1ccc2c(c1)c(CC(=O)NCc1ccc3c(c1)OCO3)c(C)n2C(=O)c1ccc(Cl)cc1	none (no result: Vif-A3G inh, PLK1 PBD inh, TSHR antagonist, Vif-A3F inh)
Cc1ccc(NC(=S)N2CCN(C(=O)c3ccccc3)CC2)c(C)c1	PLK1 PBD inh 27µM
S=c1[nH]nc(COc2ccccc2)n1/N=C/c1c(Cl)cccc1Cl	PLK1 PBD inh inconclusive
CCCCn1c(NS(=O)(=O)c2ccc(C)cc2)c(S(=O)(=O)c2ccccc2)c2nc3ccccc3nc21	VDR inhibitor inconclusive, PLK1 PBD inh 9.5µM
CC(=O)Nc1ccc(SCC(=O)NC(=O)c2ccccc2Br)cc1	PLK1 PBD inh 29.9µM
O=C1NC(=Nc2ccccc2Cl)S/C1=C\c1cc([N+](=O)[O-])ccc1O	Vif-A3G inh 13µM, VDR inhibitor inconclusive, TSHR antagonist inconclusive, Vif-A3F inh inconclusive
O=C(Cn1cc2c(n1)CCCCC2)Nc1ccccc1Cl	none
CN(C)c1ccc(/C=N/n2c(COc3ccccc3)n[nH]c2=S)cc1	PLK1 PBD inh 11µM
O=[N+]([O-])c1ccc(/C=N/n2c(COc3ccccc3)n[nH]c2=S)cc1	PLK1 PBD inh inconclusive
CC1=NN(c2ccccc2)C(=O)/C1=C/c1cccc(C)c1	Vif-A3G inh inconclusive, VDR inhibitor 50µM, PLK1 PBD inh 2.1µM
COc1ccc(CCNc2ncnc3nc[nH]c23)cc1	none (no result: PLK1 PBD inh, TSHR antagonist, Vif-A3F inh)
COc1ccc(S(=O)(=O)NC2CC(C)(C)NC(C)(C)C2)cc1	none
Cc1ccc(C)c(N2CCN(C(=O)Cn3cnc4onc(-c5ccc(F)cc5)c4c3=O)CC2)c1	none (no result: PLK1 PBD inh, TSHR antagonist)
CC(C)(C)C(=O)OCc1cc(=O)n2nc(C3CCCCC3)sc2n1	none (no result: PLK1 PBD inh, TSHR antagonist)
CCCCCCCCN=C(N)c1ccc(C(=O)OCC2CCCCC2)cc1	none (no result: Vif-A3G inh, PLK1 PBD inh, TSHR antagonist, Vif-A3F inh)
NS(=O)(=O)c1ccc(N=Nc2ccc(=O)[nH]c2O)cc1	PLK1 PBD inh 27µM
CCOc1cc(/C=N/NC(=O)c2ccccn2)ccc1OC(=O)c1cccs1	none
CCOC(=O)c1c(N)sc2c1CCCC2	PLK1 PBD inh inconclusive
Cc1ccc(N2C(S)=C(C#N)C(=O)NC23CCCCC3)cc1	VDR inhibitor 31.6µM
Cc1cc(O)c(C(c2ccccc2)N2CCN(c3ccc(F)cc3)CC2)c(=O)n1Cc1ccco1 (configuration not stated)	none (no result: PLK1 PBD inh, TSHR antagonist)
CCOC(=O)C1CCCN(C(=O)CSc2ccc(Br)cc2)C1 (configuration not stated)	VDR inhibitor inconclusive, PLK1 PBD inh 24µM
N#Cc1ccccc1-c1cncnc1NCc1cccnc1	none (no result: Vif-A3G inh, PLK1 PBD inh, TSHR antagonist, Vif-A3F inh)
COc1ccc(NC(=S)NC(NC(=O)c2ccccc2Cl)C(Cl)(Cl)Cl)c([N+](=O)[O-])c1 (configuration not stated)	none
CCN1CCc2c(sc(NC(=O)c3ccc(S(=O)(=O)N(C)c4ccccc4)cc3)c2C(=O)NC)C1	Vif-A3G inh inconclusive, VDR inhibitor inconclusive, PLK1 PBD inh inconclusive, Vif-A3F inh 11µM
CCn1nc(CC(C)C)cc1C(=O)N1CCCC(Nc2ccc(OC)cc2)C1 (configuration not stated)	PLK1 PBD inh 26.7µM
CCOC(=O)C1=C(C)NC(=O)C(C(N)=O)C1c1ccccc1 (configuration not stated)	none
Cc1cccc(NC2=C(C#N)C(=O)NC3(CCCC3)S2)c1	VDR inhibitor 20µM
N#Cc1c(C#N)c(O)c2ccccc2c1O	VDR inhibitor 28µM, PLK1 PBD inh 13µM
COC(=O)C1=C(N)OC2=C(C(=O)CC(C)(C)C2)C1c1ccoc1 (configuration not stated)	PLK1 PBD inh 4.7µM
Clc1ccc(-c2nc3ccncc3[nH]2)cc1	PLK1 PBD inh 8.4µM
O=C(Cn1sc2ccccc2c1=O)Nc1ccc(Br)cc1	PLK1 PBD inh 3µM, Vif-A3F inh inconclusive (no result: VDR inhibitor, TSHR antagonist)
COCCCn1c(SCC(=O)NC2CCCCC2)nc2ccccc2c1=O	none
O=C(NCc1cccs1)c1ccc(S(=O)(=O)N2CCCCC2)cc1	VDR inhibitor inconclusive, PLK1 PBD inh 13µM
O=C(O)c1ccccc1-c1ccccc1C(=O)Nc1cccc(-c2nc3ccccc3o2)c1	PLK1 PBD inh 67µM
O=c1c(N2CCN(c3ccc(F)cc3)CC2)csc2ccc(F)cc12	none (no result: PLK1 PBD inh, TSHR antagonist)
COc1ccc(OC)c(S(=O)(=O)Nc2ccc(O)c3ccccc23)c1	PLK1 PBD inh inconclusive (no result: Vif-A3F inh)
COCCCNC(=O)CSc1nc(-c2cccc(F)c2)[nH]c1-c1ccccc1	none (no result: PLK1 PBD inh, TSHR antagonist)
Cc1cccc2cc3c(N)c(C(=O)Nc4ccc(N5CCOCC5)cc4)sc3nc12	Vif-A3G inh 13µM, Vif-A3F inh inconclusive
O=C(Nc1nnc(CCc2ccccc2)s1)C1CCN(C(=O)c2ccco2)CC1	none (no result: PLK1 PBD inh, TSHR antagonist, Vif-A3F inh)
Cc1oncc1C(=O)Nc1ccc2ccccc2c1	none
